Drawing on PubChem BioAssay (NCI), this text covers growth for 12 compounds.

Among the test systems are DU-145 prostate; K-562 leukemia; MALME-3M melanoma; MDA-MB-231 breast; RXF 393 renal; SF-268 CNS; SF-295 CNS; SF-539 CNS; UACC-257 melanoma; M14 melanoma.
Holding throughout (assay): NCI-60 one-dose screen, 48 h (100 = growth as untreated, 0 = no growth, -100 = all killed)
Common to all, as to conditions: 10 µM unless noted

The structures appear in SMILES notation. About 83,000 compounds went through this panel and 20% of them were active in at least one assay; those are over-represented in the sample as a whole.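 Assay: single dose, 48 h. Readout: percent growth (0 = no net growth; negative = cell death). Active: <10.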 Values without a mark were called inactive. The source made the active and inactive calls.

For `COC(=O)[C@H](Cc1ccccc1)NC(=O)c1csc([C@@H](C[C@H](C(C)C)N(C)C(=O)[C@@H](NC(=O)[C@H]2CCCN2C)C2CC2)OC(C)=O)n1`, the growth in the experiment with DU-145 prostate is 7.69% (active); with K-562 leukemia it was 1.55% (active); in the experiment on MALME-3M melanoma, 62.9%; in the experiment on MDA-MB-231 breast, 6.1% (active); in the experiment on RXF 393 renal, 23.3%; in the experiment on SF-268 CNS, 24.4%. The growth was -4.82% (active) with SF-295 CNS, -24.9% (active) in the experiment with SF-539 CNS, 61.9% with UACC-257 melanoma and 1.22% (active) with M14 melanoma.
As to `CCN(CCO)C(Cc1ccccc1)c1ccccc1` (stereo not given), the growth with DU-145 prostate was 105%; in the experiment with K-562 leukemia, 107%; in the experiment with MALME-3M melanoma, 96.5%; in the experiment on MDA-MB-231 breast, 101%; in the experiment on RXF 393 renal it was 106%; in the experiment with SF-268 CNS, 101%. Moreover, the growth with SF-295 CNS was 95.5%; with SF-539 CNS, 106%; in the experiment on UACC-257 melanoma, 114%; in the experiment on M14 melanoma, 89%.
Consider `C[C@]12C[C@@H](CO)[C@H](O)C[C@@H]1CC[C@@H]1[C@@H]2CC[C@]2(C)[C@@H](O)CC[C@@H]12`, for which the growth is 106% in the experiment on DU-145 prostate; 74.7% with K-562 leukemia; 90.6% with MALME-3M melanoma; 111% in the experiment with MDA-MB-231 breast; 113% in the experiment on RXF 393 renal; 103% with SF-268 CNS. The growth with SF-295 CNS was 113%; with SF-539 CNS it was 95.8%; with UACC-257 melanoma, 90.4%; with M14 melanoma, 103%.
For `COC(=O)[C@@H](C)C[C@H](Cc1ccccc1)NC(=O)c1csc([C@@H](C[C@H](C(C)C)N(C)C(=O)[C@@H](NC(=O)[C@H]2CCCN2C)C2CC2)OC(C)=O)n1`, the growth with DU-145 prostate was 8.13% (active); in the experiment with K-562 leukemia it was 4.01% (active); in the experiment with MALME-3M melanoma, 64.2%; with MDA-MB-231 breast, 6.59% (active); in the experiment on RXF 393 renal, 81.3%; in the experiment on SF-268 CNS, 15.9%. Also, the growth in the experiment with SF-295 CNS was 0.995% (active); in the experiment on SF-539 CNS it was -14.6% (active); in the experiment with UACC-257 melanoma, 56.9%; in the experiment on M14 melanoma, 5.11% (active).
In the case of `CC1CN1CCCCN1CC1C` (stereo not given), the growth in the experiment with DU-145 prostate is 105%; with K-562 leukemia, 83.6%; with MALME-3M melanoma, 103%; in the experiment with MDA-MB-231 breast, 125%; in the experiment with RXF 393 renal, 115%; in the experiment with SF-268 CNS, 98.6%. Also, the growth with SF-295 CNS was 101%; in the experiment with SF-539 CNS it was 103%; in the experiment with UACC-257 melanoma it was 83.9%; in the experiment on M14 melanoma, 107%.
Take `COC(=O)[C@H](Cc1ccccc1)NC(=O)c1csc([C@@H](C[C@H](C(C)C)N(C)C(=O)[C@@H](NC(=O)[C@H]2CCCCN2C)C2CC2)OC(C)=O)n1`: the growth in the experiment on DU-145 prostate is 6.13% (active); in the experiment on K-562 leukemia, 3.82% (active); with MALME-3M melanoma, 67.8%; in the experiment with MDA-MB-231 breast, -1.7% (active); with RXF 393 renal, 75.8%; in the experiment on SF-268 CNS, 19.2%. Besides, the growth was 3.79% (active) in the experiment on SF-295 CNS, -14.4% (active) in the experiment with SF-539 CNS, 54.2% in the experiment on UACC-257 melanoma and -5.77% (active) in the experiment with M14 melanoma.
For `CC12CCC=CC1CCC1C2CCC2(C)C(c3ccc(=O)oc3)CCC12O` (stereo not given), the growth with DU-145 prostate is -97.4% (active); in the experiment with K-562 leukemia, 0.925% (active); with MALME-3M melanoma, -48.4% (active); with MDA-MB-231 breast, -5.15% (active); in the experiment with RXF 393 renal, -47.2% (active); with SF-268 CNS, -62.8% (active). Moreover, the growth is -60% (active) in the experiment on SF-295 CNS, -90.3% (active) with SF-539 CNS, -70.3% (active) with UACC-257 melanoma and -30.3% (active) with M14 melanoma.
For the compound `CN(CCCCN(C)CCOS(C)(=O)=O)CCOS(C)(=O)=O`, the growth with DU-145 prostate was 96.7%; with K-562 leukemia, 93.3%; in the experiment on MALME-3M melanoma it was 86.9%; in the experiment on MDA-MB-231 breast it was 79.7%; in the experiment with RXF 393 renal, 90.1%; in the experiment on SF-268 CNS it was 66.4%. In addition, the growth in the experiment with SF-295 CNS was 109%; with SF-539 CNS, 47.2%; in the experiment with UACC-257 melanoma it was 82.3%; in the experiment with M14 melanoma, 76.4%.
Consider `C#Cc1ccc2c(c1)C(c1ccccc1)=NCC(=O)N2C`, for which the growth was 70.1% in the experiment with DU-145 prostate; 15.6% in the experiment on K-562 leukemia; 74.5% with MALME-3M melanoma; 50.8% in the experiment on MDA-MB-231 breast; 83.8% with RXF 393 renal; 58.8% in the experiment with SF-268 CNS. Moreover, the growth in the experiment with SF-295 CNS was 25%; with SF-539 CNS it was 41.4%; with UACC-257 melanoma it was 68.5%; with M14 melanoma, 18.5%.
Take `C[C@@]1(CCCCCCCCCc2ccc(O)cc2)C[C@]2(C)OC(=O)C[C@@H]2OO1`: the growth in the experiment with DU-145 prostate is 130%; with K-562 leukemia, 70%; in the experiment on MALME-3M melanoma, 105%; in the experiment on MDA-MB-231 breast, 105%; in the experiment on RXF 393 renal, 120%; with SF-268 CNS, 123%. Also, the growth is 91.9% in the experiment on SF-295 CNS, 139% with SF-539 CNS, 102% in the experiment on UACC-257 melanoma and 99.8% in the experiment on M14 melanoma.
`O=C1C(Cl)=C(N2CCOCC2)C(=O)c2ccccc21`: the growth was 114% with DU-145 prostate; -36.7% (active) in the experiment with K-562 leukemia; 48.2% with MALME-3M melanoma; 84.2% in the experiment with MDA-MB-231 breast; 129% in the experiment on RXF 393 renal; 87.6% with SF-268 CNS. In addition, the growth with SF-295 CNS is 92.9%; in the experiment on SF-539 CNS, 117%; with UACC-257 melanoma it was 54.4%; in the experiment on M14 melanoma, 105%.
Regarding `O=C1C(=Cc2cn(Cc3ccccc3)c3ccccc23)C(=O)N(Cc2ccccc2)C(=O)N1Cc1ccccc1`, the growth was 110% with DU-145 prostate; 81.5% in the experiment on K-562 leukemia; 105% in the experiment on MALME-3M melanoma; 89.3% in the experiment with MDA-MB-231 breast; 57.6% with RXF 393 renal; 87.5% in the experiment on SF-268 CNS. Further, the growth is 34.4% in the experiment on SF-295 CNS, 83.5% in the experiment with SF-539 CNS, 52.9% in the experiment with UACC-257 melanoma and 104% in the experiment with M14 melanoma.
